Screening data: PubChem BioAssay, National Center for Advancing Translational Sciences (NCATS)
Most compounds without a hit are left out; they make up all but 10% or so of the library.
KB-V1 cytotox: KB-V1 MDR subline cytotoxicity. KB-V1 MDR cells viability, CellTiter-Glo, 72 h. Potency, µM (doses to about 46.1 µM), usual class: cytotoxic. hit rate 3.4% among 400,000; further: on the % scale 0 is the no-effect control and ±100 the full control effect; nearly all actives have a fitted effect of over 60% in size
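KB-V1 cells (P-gp-expressing MDR subline of KB-3-1) in phenol-red-free DMEM with 10% FBS were exposed to library compounds over a concentration series for 72 h at 37 degrees C. Viability read by CellTiter-Glo luminescence; concentration-effect curves fitted after normalization.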
SW480 rerep: DNA re-replication induction in SW480 cells | SW480 DNA re-replication, Hoechst DNA content imaging, 48 h | Potency, µM (titrated, usually from 46.1 µM), for inactives: at the top dose re-replication activation, most hits filed as activators | hit rate 1.8% among 340,000; further: % of control where 0% means no effect; nearly all actives have a fitted effect of over 55% in size
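Cells (250 per well) received 23 nL compound or DMSO by pin tool and were kept 48 hr at 37 C, 5% CO2. Nuclei were then stained with Hoechst for 40 min and scanned for DNA content.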
VP16 counter: counter-screen for ROR gamma inhibitors: Gal4-VP16 reporter. Potency, µM (highest dose often 53.6 µM), for the others: at the top dose activity, negative = inhibition, most hits filed as inhibitors. AID 2546. Drosophila S2 Gal4-VP16 UAS-luciferase, luminescence, 20 h. hit rate 3.5% among 310,000;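 further: Gal4-VP16 expression switched on by copper sulfate through the metallothionein promoter; on the % scale 0 is the no-effect control and ±100 the full control effect; nearly all actives have a fitted effect of over 50% in size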
RORg inh: blocks mouse ROR gamma transcriptional activity. P51450. Drosophila S2 Gal4-RORgamma UAS-luciferase reporter, 20 h. Potency, µM (highest dose often 53.6 µM), for the others: at the highest dose activity change, negative = inhibition, hits mostly inhibitors. hit rate 5.4% among 310,000; further: on the % scale 0 is the no-effect control and ±100 the full control effect; nearly all actives have a fitted effect of over 60% in size
Target sequence (P51450 whole entry, looked up, the tested form may be a part): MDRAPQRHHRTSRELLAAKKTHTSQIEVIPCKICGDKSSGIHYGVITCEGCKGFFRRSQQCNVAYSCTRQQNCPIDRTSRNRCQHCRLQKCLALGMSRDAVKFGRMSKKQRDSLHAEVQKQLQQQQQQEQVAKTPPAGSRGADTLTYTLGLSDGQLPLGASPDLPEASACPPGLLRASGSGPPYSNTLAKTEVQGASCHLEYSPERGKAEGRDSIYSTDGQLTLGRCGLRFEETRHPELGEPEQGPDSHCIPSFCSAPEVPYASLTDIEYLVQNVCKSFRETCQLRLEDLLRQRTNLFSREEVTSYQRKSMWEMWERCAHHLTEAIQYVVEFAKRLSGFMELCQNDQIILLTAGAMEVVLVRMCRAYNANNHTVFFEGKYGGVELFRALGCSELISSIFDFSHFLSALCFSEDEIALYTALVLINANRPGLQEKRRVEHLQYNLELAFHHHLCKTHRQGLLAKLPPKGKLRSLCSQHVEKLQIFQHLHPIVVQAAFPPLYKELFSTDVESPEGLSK
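Schneider cells (Drosophila), stable Gal4 DBD–ROR gamma + UAS-luc; 1 hr cmpd preincubation; Cu2+ induction 700 uM final; 20 hr ambient; luminescence.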
KB-3-1 tox: KB-3-1 parental cell cytotoxicity. KB-3-1 viability, CellTiter-Glo ATP luminescence, 72 h. Potency, µM (doses to about 46.1 µM), most hits filed as cytotoxic. hit rate 1.4% among 400,000. AID 1347075; further: on the % scale 0 is the no-effect control and ±100 the full control effect; nearly all actives have a fitted effect of over 60% in size
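Cytotoxicity measured as CellTiter-Glo luminescence after 72 h at 37 C. Compound titrations were pinned onto drug-naive KB-3-1 parental adenocarcinoma cells grown in DMEM with 10% FBS, and normalized data fitted to concentration-response curves.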
MCF10A rerep: inducers of DNA re-replication in MCF 10A breast cells | Potency, µM (titrated, usually from 46.1 µM), for inactives: top-dose activity, positive = re-replication, most hits filed as activators | AID 624296 | hit rate 2.9% among 350,000 | MCF 10A DNA re-replication, Hoechst nuclear intensity, 48 h; further: % of control where 0% means no effect; nearly all actives have a fitted effect of over 50% in size
Active calls of the source: *; i = inactive; u = inconclusive; x = not tested or not shown; ! = a repeat was not active; [ ] = dose if it differs, or a comment. The call rests on the fitted dose curve; in most records, active means well fitted curve in the direction sought with a large enough effect; inconclusive means small, poorly fitted or top-dose-only effect, or another doubt; inactive means no such curve, though single readings can be large; an effect the other way counts as inactive or inconclusive. Potency means the concentration at half of the fitted maximal effect.

SMILES	KB-V1 cytotox	SW480 rerep	VP16 counter	RORg inh	KB-3-1 tox	MCF10A rerep
COC(=O)NC1C=CCCC1C(C)=O (stereo unspecified)	x	x	0.4%	-1.4%	x	x
Cc1ccc(/C=C/C(=O)c2ccc(C)cc2)cc1	i	u	-13.4%	-38.1%	i	15.7%
CCCn1c(NC(=O)c2ccc([N+](=O)[O-])o2)nc2ccccc21	u	20.6µM*	x	x	i	u
Cc1noc(C)c1-c1cncnc1NCc1cccnc1	x	x	4.6%	-30.1%	x	x
CN(C)C(=S)Nc1ccc([N+](=O)[O-])cc1	i	-8.1%	4.8%	3.3%	i	0.7%
c1ccc(CSc2nc3ncccn3n2)cc1	i	-15.3%	x	x	i	-8.6%
C=CCNC(=S)NNC(=O)c1ccccc1	i	1.6%	u	u	i	-0.1%
COc1ccc2c(c1)c(C(=O)N/N=C/c1ccc(Br)cc1)c(C)n2C	u	10.3µM*	-3.7%	-12.4%	u	13µM*
N#C/C(=C\Nc1ccc2cn[nH]c2c1)c1nc(-c2ccccc2)cs1	i	2.6%	u	u	i	16.4µM*
Cc1cc(C)c(S(=O)(=O)N(C2=NCCS2)S(=O)(=O)c2c(C)cc(C)cc2C)c(C)c1	i	1.4%	-8.1%	15.8µM*	i	6.3%
Cc1ccc(S(=O)(=O)N2[C@H](CC(=O)c3cccs3)OC[C@@H]2C)cc1	u	x	x	x	i	x
CCN(CC)S(=O)(=O)c1ccc(O)c(NC(=O)c2cc(-c3cc(OC)c(OC)c(OC)c3)nc3ccccc23)c1	i	u	-12.3%	u	i	18.4µM*
C#CCOCCOCCOCCNc1nc(N2CCN(C(=O)[C@H](Cc3cc4ccccc4[nH]3)n3cc([C@@H](N)CC(C)C)nn3)CC2)nc(N2CCN(C(=O)[C@H](Cc3cc4ccccc4[nH]3)n3cc([C@@H](N)CC(C)C)nn3)CC2)n1	u	-15.0%	15.8µM*	u	i	11.9%
COc1ccc(-c2cc(-c3ccc(Cl)cc3)c(C#N)c(SCC(=O)O)n2)cc1	i	-61.3%	u	-3.7%	i	16.4µM*
O=C(CCc1ccccc1)N/N=C/c1cc(Br)ccc1O	u	u	-13.4%	2.4%	i	u
COC(=O)COc1ccc2occ(C(C)=O)c2c1	i	16.4µM*	u	6.0%	i	8.2µM*
O=c1/c(=C/c2ccc(O)c([N+](=O)[O-])c2)sc2nc3ccccc3n12	i	-18.1%	-1.3%	-7.4%	i	10.4%
Cc1ccc(NC(=O)c2ccc(C)c(S(=O)(=O)N3CCCCCC3)c2)cc1	20.6µM*	x	x	x	u	x
CCn1nc(C)c2c(-c3ccccc3)cc(=O)n(C(C)C(=O)NCc3ccccc3OC)c21 (stereo unspecified)	i	x	x	x	i	x
CCOC(=O)c1ccc(NC(=S)N2CCSC2c2ccc(Cl)cc2)cc1 (stereo unspecified)	u	-1.2%	u	14.1µM*	i	u
Cc1nn(Cc2ccccc2)c(Cl)c1C(=O)OCc1nnc(-c2ccccc2)o1	7.31µM*	-0.8%	u	43.6%	i	u
c1cc2c3c(c1)CCCN3CCC2	i	x	x	x	i	x
O=C(NC(Cc1ccc(O)cc1)C(=O)N=Nc1c(O)[nH]c2ccccc12)c1ccccc1 (stereo unspecified)	i	-3.5%	x	x	i	-0.1%
COc1ccc(NC(=O)CSC2=Nc3ccccc3C3=NC(CCC(=O)NCCc4ccccc4)C(=O)N23)c(OC)c1 (stereo unspecified)	i	x	x	x	i	x
O=C(Nc1ccccc1)N1CCCC2(CCN(C(=O)c3csnn3)CC2)C1	x	x	7.4%	0.3%	x	x
SMILES	KB-V1 cytotox	SW480 rerep	VP16 counter	RORg inh	KB-3-1 tox	MCF10A rerep
Cc1ccc(C(=O)/C=C/c2ccccc2[N+](=O)[O-])cc1	i	u	3.9%[10 µM]	-99.9%	i	16.4µM*
CCOC(=O)CNC(=O)C(CC(N)=O)NC(=O)OC(C)(C)C (stereo unspecified)	i	u	3.5%	2.6%	i	-1.0%
Cc1nc(SCC(=O)Nc2ccccc2Cl)c2c(C)c(C)sc2n1	i	2.0%	x	x	u	23.1µM*
COc1ccc(CNc2ncnc3cc(Cl)ccc23)cc1OC	20.6µM*	-5.2%	u	u	u	17.6%
O=C(Nc1cccc(-c2csc(Nc3cccc(C(F)(F)F)c3)n2)c1)c1cc([N+](=O)[O-])cc(C(F)(F)F)c1	i	u	-4.8%	-1.3%	i	u
O=C(CCNS(=O)(=O)c1ccccc1Cl)N1CCN(c2ccccn2)CC1	16.4µM*	-1.7%	x	x	u	4.8%
O=c1c(CCc2ccccc2)nc2cnc(N3CCNCC3)nc2n1-c1ccccc1	x	x	3.9%	-6.6%	x	x
C/C(=N\NC(=O)C1CC1(c1ccccc1)c1ccccc1)c1cccc([N+](=O)[O-])c1 (stereo unspecified)	i	-3.2%	-2.1%	8.8%	i	-0.9%
Cc1ccc(S(=O)(=O)c2ccsc2NC(=O)c2ccccc2)cc1	i	0.6%	x	x	u	9.0%
CCOc1ccc(OCc2ccc(C(=O)NN=Cc3ccc[nH]3)cc2)cc1	i	8.6%	x	x	2.31µM*	u
COc1cc(-c2c(-c3ccc4c(c3)OCO4)noc2-c2ccsc2)cc(OC)c1OC	i	x	x	x	i	x
CCN1CCc2nc(NC(=O)c3ccccc3)sc2C1	u	2.0%	11.2µM*	14.1µM*	i	10.8%
CC1(C)CC(=O)c2cc(-c3nc(-c4ccc(Br)cc4)cs3)c(=O)n(-c3ccccc3)c2C1	i	x	x	x	i	x
C=CC[n+]1c(-c2ccc(OC)cc2)csc1NNC(=O)Nc1ccccc1	23.1µM*	2.5%	-19.1%	u	i	11.0%
COc1ccc(C(C)C)cc1S(=O)(=O)NCCc1c(C)[nH]c2ccc(C)cc12	i	x	x	x	i	x
Cn1c(=O)c2cc(NC(=O)NCc3ccccc3)ccc2n1Cc1ccc(Cl)cc1	i	x	x	x	i	x
Cc1ccc(-c2nnc(-c3ccc4ccccc4c3)o2)cc1	i	u	x	x	u	6.51µM*
O=C(Nc1ccc(Oc2ccc3ccccc3c2)cc1)c1ccco1	u	13.5%	10µM*	-95.2%	u	u
COC(=O)c1[nH]c2ccccc2c1NC(=O)CN1CCCCCC1	i	-1.9%	3.3%	-10.7%	i	-2.7%
O=C(NCC1CCCCC1)C1CCN(C(=O)NC2CCCCC2)CC1	16.4µM*	2.1%	6.9%	14.9%	i	1.5%
